Data on 11 molecules can be found in ChEMBL document CHEMBL3988442, “University of Dundee, Small-Polar-MMV Screening Library” (2021).

Set-up in all cases: scale not given: direction of the effect not stated beside the values
Test [1] has as its target Protein translocase subunit SecA (Escherichia coli (strain K12)) (UniProt P10408). Put plainly: Assay to Identify E. coli SecA ATPase Inhibitors. The class given is functional. Conditions: 30 µM.
Test [2] addresses T1, Ubiquitin-activating enzyme e1, putative (Leishmania donovani (strain BPK282A1)) (UniProt E9BSI1).
T1 sequence (whole entry): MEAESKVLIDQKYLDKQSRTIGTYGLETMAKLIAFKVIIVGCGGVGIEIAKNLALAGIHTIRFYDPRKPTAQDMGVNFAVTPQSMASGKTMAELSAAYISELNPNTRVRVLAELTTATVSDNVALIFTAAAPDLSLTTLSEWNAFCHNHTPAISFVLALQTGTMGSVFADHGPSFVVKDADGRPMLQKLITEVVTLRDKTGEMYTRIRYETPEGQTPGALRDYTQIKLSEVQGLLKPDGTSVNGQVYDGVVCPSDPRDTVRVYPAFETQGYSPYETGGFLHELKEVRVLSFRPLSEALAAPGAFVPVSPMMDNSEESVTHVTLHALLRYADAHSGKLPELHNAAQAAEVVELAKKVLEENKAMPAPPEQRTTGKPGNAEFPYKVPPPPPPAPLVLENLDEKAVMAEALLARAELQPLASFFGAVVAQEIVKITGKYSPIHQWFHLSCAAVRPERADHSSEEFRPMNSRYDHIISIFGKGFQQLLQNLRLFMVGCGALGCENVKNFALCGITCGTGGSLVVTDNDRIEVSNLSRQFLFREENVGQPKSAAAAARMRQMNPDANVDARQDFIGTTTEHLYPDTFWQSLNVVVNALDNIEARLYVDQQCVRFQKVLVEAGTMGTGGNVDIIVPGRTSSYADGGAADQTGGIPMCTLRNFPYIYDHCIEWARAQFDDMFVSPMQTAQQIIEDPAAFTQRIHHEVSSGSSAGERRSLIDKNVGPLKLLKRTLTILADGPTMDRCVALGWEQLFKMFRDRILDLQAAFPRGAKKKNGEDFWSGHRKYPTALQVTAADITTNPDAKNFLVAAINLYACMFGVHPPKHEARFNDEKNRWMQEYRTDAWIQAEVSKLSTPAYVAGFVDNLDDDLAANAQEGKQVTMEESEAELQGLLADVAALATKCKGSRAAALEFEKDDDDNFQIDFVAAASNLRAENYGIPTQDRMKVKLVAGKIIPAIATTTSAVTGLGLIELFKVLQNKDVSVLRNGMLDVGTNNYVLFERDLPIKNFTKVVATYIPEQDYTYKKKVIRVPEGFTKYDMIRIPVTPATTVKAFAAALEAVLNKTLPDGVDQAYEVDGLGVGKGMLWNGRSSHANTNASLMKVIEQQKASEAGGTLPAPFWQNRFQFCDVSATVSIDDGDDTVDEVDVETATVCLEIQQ
Briefly: Leishmania donovani Ubiquitin Activating Enzyme (LdE1). The class given is functional. To be noted: 30 µM.

For test [3], the target named is AMP-activated protein kinase, AMPK (Homo sapiens) (UniProt P54646+O43741+P54619+Q9UGJ0+Q9Y478+Q13131+Q9UGI9). Briefly: AMP-dependent Kinase enzyme assay. An in vitro enzyme assay that detects ADP turnover that is directly proportional to AMPK activity. This uses naive AMPK that is activated during the assay with MK-8722. The class given is functional. Conditions: 30 µM.

Test [4] concerns the target Sialic acid-binding Ig-like lectin 9 (Homo sapiens) (UniProt Q9Y336). Briefly: Hs-Siglec9 ALPHAscreen SOP 20170721. Conditions: 10 µM. (In general: In Alpha technology, singlet oxygen from a donor bead excites a nearby acceptor bead.)
A further test relates to Trypanosoma cruzi. Briefly: Trypanosoma cruzi phosphomannomutase and mannose-1-phosphate guanylyltransferase assay. The class given is functional. To be noted: 10 µM.
The target in test [5] is T2, Arginase-2, mitochondrial (Homo sapiens) (UniProt P78540).
T2 sequence (whole entry): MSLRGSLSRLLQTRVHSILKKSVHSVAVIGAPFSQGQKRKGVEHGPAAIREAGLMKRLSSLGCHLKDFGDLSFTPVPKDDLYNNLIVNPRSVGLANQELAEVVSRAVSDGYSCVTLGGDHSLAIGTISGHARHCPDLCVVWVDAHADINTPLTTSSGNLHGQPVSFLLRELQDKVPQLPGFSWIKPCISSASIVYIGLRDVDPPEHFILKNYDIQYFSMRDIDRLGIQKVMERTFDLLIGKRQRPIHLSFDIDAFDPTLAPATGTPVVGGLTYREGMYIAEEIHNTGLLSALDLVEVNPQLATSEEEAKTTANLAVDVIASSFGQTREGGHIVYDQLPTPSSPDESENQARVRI
Briefly: in vitro enzyme assay to detect the production of urea directly proportional to the activity of Arginase II. Also: in the data most compounds retested in dose-response had high values. Conditions: 33.3 µM. In kind it is functional.

Test [6] concerns the target T3, Proteasome subunit beta (Trypanosoma cruzi) (UniProt O96673).
T3 sequence (whole entry): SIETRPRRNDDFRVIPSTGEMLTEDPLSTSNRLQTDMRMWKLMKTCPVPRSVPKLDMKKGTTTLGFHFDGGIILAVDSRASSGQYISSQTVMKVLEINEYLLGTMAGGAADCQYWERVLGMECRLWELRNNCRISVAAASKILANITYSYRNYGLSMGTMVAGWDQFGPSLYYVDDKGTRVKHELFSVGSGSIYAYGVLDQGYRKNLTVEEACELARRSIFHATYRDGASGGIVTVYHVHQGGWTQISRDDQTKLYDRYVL
Briefly: Trypanosoma cruzi proteasome chymotrypsin-like activity (TcProtChymo) assay. Also: in the data most compounds retested in dose-response had high values. The class given is functional. To be noted: 9.37 µM.

For the next test, the species on record is Homo sapiens. Put plainly: To identify inhibition of the IFN signalling (Jak-Stat) pathway via expression of an eGFP reporter gene under the control of an IFN-stimulated response element (ISRE) containing MxA promoter. In kind it is functional. Conditions: 30 µM. Background: In a reporter assay the amount or activity of a reporter protein is the signal.

For test [7], the target named is T4, Tyrosyl-tRNA synthetase, putative (Trypanosoma cruzi (strain CL Brener)) (UniProt Q4DSP6).
T4 sequence (whole entry): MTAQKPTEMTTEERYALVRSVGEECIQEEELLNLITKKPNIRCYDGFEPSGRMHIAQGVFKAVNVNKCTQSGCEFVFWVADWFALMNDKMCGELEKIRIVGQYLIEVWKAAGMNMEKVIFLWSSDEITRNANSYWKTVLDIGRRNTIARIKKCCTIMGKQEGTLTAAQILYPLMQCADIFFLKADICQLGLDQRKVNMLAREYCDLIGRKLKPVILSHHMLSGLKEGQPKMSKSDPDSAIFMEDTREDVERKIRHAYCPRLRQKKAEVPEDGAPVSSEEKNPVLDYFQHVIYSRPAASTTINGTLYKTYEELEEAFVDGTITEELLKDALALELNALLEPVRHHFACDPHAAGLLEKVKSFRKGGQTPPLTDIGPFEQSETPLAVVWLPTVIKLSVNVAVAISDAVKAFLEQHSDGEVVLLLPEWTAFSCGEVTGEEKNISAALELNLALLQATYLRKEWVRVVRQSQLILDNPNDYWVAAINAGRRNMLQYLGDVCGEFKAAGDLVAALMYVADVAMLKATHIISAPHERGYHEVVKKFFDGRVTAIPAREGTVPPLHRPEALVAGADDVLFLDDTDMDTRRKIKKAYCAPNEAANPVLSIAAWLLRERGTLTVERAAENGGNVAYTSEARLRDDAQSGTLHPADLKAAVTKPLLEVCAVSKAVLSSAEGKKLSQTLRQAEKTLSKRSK
Put plainly: Trypanosoma cruzi tyrosyl tRNA synthetase (TcYRS) _High Tyrosine SOP. Also: in the data most compounds retested in dose-response had high values. To be noted: 30 µM. The class given is functional.

In test [8] the target is T4, Tyrosyl-tRNA synthetase, putative (Trypanosoma cruzi (strain CL Brener)). Put plainly: Trypanosoma cruzi tyrosyl tRNA synthetase (TcYRS) SOP. In kind it is functional. Conditions: 30 µM.
For test [9], the target named is Chromo domain-containing protein 1 (Saccharomyces cerevisiae (strain ATCC 204508 / S288c) (Baker's yeast)) (UniProt P32657). Put plainly: ScCHD-1 Enzyme Inhibition Assay. Also: in the data most compounds retested in dose-response had high values. In kind it is functional. To be noted: 30 µM.

For some of these results: Measured potencies and affinities stand elsewhere.

Chain of Chromo domain-containing protein 1 (Saccharomyces cerevisiae (strain ATCC 204508 / S288c) (Baker's yeast)) (P32657 whole entry, the tested form may be a part): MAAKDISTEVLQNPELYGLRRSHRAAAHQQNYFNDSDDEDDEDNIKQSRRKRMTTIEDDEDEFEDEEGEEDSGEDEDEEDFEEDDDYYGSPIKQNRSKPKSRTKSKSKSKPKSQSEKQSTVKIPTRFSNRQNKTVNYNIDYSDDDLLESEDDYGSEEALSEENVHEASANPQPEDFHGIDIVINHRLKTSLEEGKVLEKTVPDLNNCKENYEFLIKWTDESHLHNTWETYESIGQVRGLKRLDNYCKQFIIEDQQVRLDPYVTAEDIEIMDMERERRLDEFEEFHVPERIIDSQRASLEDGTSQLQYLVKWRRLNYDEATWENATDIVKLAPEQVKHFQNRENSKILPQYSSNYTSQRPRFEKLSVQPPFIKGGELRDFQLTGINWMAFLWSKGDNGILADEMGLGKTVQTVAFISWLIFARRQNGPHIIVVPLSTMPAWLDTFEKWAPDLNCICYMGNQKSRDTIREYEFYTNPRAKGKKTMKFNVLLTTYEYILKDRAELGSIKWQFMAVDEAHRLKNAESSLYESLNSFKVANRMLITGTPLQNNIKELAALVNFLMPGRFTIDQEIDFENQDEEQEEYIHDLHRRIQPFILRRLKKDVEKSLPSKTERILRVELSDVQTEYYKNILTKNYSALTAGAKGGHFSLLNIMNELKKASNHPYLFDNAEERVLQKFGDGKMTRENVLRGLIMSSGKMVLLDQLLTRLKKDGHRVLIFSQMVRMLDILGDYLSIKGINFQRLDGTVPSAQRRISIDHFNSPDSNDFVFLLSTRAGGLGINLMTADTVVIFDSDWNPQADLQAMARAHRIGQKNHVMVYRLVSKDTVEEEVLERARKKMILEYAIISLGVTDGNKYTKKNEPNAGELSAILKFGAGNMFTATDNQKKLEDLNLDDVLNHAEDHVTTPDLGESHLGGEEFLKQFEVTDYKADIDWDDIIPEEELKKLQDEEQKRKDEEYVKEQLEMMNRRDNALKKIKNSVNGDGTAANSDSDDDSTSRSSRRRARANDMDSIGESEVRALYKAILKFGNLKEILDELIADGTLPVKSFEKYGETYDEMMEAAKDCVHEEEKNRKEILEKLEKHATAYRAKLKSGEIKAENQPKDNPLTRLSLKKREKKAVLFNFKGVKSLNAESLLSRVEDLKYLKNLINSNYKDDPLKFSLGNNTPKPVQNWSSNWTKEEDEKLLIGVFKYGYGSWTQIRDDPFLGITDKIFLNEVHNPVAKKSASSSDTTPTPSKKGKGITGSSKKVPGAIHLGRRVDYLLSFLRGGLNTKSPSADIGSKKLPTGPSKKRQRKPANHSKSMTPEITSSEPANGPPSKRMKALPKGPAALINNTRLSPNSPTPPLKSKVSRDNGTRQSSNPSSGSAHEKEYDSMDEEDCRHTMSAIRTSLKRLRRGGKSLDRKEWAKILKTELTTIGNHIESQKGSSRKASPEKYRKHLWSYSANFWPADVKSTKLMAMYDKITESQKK
Chain of Sialic acid-binding Ig-like lectin 9 (Homo sapiens) (Q9Y336 whole entry): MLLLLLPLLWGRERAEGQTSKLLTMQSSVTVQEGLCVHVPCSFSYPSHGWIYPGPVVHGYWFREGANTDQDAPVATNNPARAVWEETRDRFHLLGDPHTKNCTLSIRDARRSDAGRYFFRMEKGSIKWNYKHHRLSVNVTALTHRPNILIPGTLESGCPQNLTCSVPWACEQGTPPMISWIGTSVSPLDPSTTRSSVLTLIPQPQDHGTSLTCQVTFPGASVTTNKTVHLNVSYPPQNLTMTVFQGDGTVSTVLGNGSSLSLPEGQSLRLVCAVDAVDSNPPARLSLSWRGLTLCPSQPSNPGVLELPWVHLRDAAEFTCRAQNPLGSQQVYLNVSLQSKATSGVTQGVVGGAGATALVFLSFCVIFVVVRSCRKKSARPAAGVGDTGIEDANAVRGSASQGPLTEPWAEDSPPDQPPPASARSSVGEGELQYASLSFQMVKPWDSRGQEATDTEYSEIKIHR
Chain of Protein translocase subunit SecA (Escherichia coli (strain K12)) (P10408 whole entry): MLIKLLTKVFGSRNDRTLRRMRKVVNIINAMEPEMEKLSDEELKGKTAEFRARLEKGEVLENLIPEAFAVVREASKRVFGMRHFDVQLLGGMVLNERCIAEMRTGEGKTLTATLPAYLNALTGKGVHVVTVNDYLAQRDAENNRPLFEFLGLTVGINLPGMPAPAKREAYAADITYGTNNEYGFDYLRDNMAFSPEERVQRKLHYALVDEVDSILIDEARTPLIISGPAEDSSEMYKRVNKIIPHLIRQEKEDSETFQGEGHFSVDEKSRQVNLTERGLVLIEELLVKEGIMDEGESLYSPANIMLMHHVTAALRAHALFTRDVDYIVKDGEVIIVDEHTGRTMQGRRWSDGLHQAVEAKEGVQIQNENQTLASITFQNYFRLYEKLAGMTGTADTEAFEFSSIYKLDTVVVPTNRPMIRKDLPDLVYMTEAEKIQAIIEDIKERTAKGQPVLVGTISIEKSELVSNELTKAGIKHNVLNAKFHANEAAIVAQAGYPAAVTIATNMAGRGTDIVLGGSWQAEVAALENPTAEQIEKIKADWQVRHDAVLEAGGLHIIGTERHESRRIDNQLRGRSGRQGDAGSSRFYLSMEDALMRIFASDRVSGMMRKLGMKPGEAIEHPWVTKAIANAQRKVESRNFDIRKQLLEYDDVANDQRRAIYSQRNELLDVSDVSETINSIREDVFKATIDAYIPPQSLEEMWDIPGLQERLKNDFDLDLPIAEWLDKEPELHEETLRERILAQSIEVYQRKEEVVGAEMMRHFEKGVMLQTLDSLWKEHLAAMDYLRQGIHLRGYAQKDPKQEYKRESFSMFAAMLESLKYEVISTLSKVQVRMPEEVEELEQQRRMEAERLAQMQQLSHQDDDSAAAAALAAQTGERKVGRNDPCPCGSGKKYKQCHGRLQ

Consider `CN(C)CC(=O)N1CCC2(CC1)CN(c1ccsc1)C(=O)CO2`, for which the Percent Effect was -9.33% in test [1]; 2.67% in [2]; 3.11% in test [3]; -6.49% in test [4]; -4.33% with Trypanosoma cruzi; -0.233% in test [5]. Moreover, the Percent Effect in test [6] is 3.96%; in the test listed under Homo sapiens, 15.6%; in test [7] it was 0%; in [8], -3.85%; in [9], -3.46%.
On to `Cc1ccc(CC2CCCN2CC(=O)NCc2cccnc2)cc1` (stereo unspecified), for which the Percent Effect in [1] was -4.01%; in test [2] it was 2.63%; in [3] it was 5.21%; in [4], 3.98%; with Trypanosoma cruzi, 1.66%; in test [5] it was -5.92%. The Percent Effect was 14.1% in [6]; -8.66% in the test filed under Homo sapiens; 4.25% in [7]; 13% in test [8]; -4.98% in test [9].
`CC(C)CCN1CC2(CCCN(C(=O)c3cscn3)C2)CCC1=O` (stereo unspecified): the Percent Effect is -3.18% in test [1]; 7.79% in test [2]; 1.5% in [3]; 11.5% in [4]; 4.82% in the test with Trypanosoma cruzi; -66.2% in [5]. The Percent Effect is 8.98% in test [6]; -4.77% in the test listed under Homo sapiens; 5.38% in test [7]; 13.6% in [8]; -0.298% in test [9].
Turning to `CC(=O)Nc1nc(C(=O)N2CCCC(n3ccnc3)C2)cs1` (stereo unspecified), the Percent Effect in test [1] is -2.04%; in test [2] it was -7.89%; in test [3], -5.64%; in test [4], -2.76%; in the test on Trypanosoma cruzi it was -6.44%; in test [5] it was 3.6%. The Percent Effect in [6] was -6.34%; in the test filed under Homo sapiens, -6.45%; in test [7], 2.46%; in test [8], 1.24%; in [9], 5.04%.
`CCc1ncc(CN(C)C(=O)Nc2cccnc2N2CCCC2)s1`: the Percent Effect was -6.28% in test [1]; 13.2% in [2]; -27.9% in test [3]; 8.15% in test [4]; 7.38% in the test on Trypanosoma cruzi; 1.8% in [5]. Moreover, the Percent Effect is 10.4% in test [6]; -11.4% in the test listed under Homo sapiens; 5.42% in test [7]; 13.6% in test [8]; -1.2% in test [9].
Turning to `Cc1cc(CNC(=O)NC(C)c2ccncc2)no1` (stereo unspecified), the Percent Effect in test [1] is -0.908%; in test [2] it was 7.79%; in [3], 2.08%; in [4] it was 2.87%; in the test on Trypanosoma cruzi it was -8.36%; in test [5], -1.38%. In addition, the Percent Effect in test [6] is 12.7%; in the test listed under Homo sapiens, 11.9%; in test [7] it was 2.15%; in test [8], 6.17%; in [9], -1.85%.
Turning to `CCCNC(=O)CNC(=O)CCc1ccccc1Br`, the Percent Effect in [1] was 0.865%; in test [2], 6.94%; in test [3] it was -6.34%; in test [4] it was -5.04%; in the test with Trypanosoma cruzi, 1.85%; in test [5], 13.7%. Also, the Percent Effect in [6] was 18.1%; in the test filed under Homo sapiens, -8.19%; in test [7], 2.1%; in test [8], 7.69%; in [9], -2.27%.
With `c1ccc(CCCN2CC(n3cccn3)C2)cc1`, the Percent Effect in test [1] is 0.15%; in [2], 2.7%; in [3], -2.18%; in test [4] it was -4.46%; in the test on Trypanosoma cruzi it was 5.48%; in test [5] it was -2.03%. Besides, the Percent Effect in [6] was 14.7%; in the test listed under Homo sapiens, 25.9%; in [7], 7.92%; in test [8] it was 23.2%; in test [9], -5.99%.
On to `CC(C(N)=O)S(=O)(=O)Cc1cc(Cl)c2c(c1)OCO2` (stereo unspecified), for which the Percent Effect in [1] was -0.171%; in test [2], 15.8%; in test [3], 1.18%; in [4], -10.6%; in the test on Trypanosoma cruzi, -3.83%; in [5], 7.91%. The Percent Effect was 6.51% in test [6]; 7.44% in the test filed under Homo sapiens; 5.42% in [7]; 13.6% in test [8]; -7.99% in [9].
As to `N#Cc1cccc(NC(=O)N[C@H](CO)c2ccccc2)c1`, the Percent Effect was -2.38% in test [1]; 5.41% in test [2]; 5.16% in test [3]; 5.37% in test [4]; -1.35% in the test with Trypanosoma cruzi; 3.33% in test [5]. Moreover, the Percent Effect was 11.6% in [6]; 5.19% in the test filed under Homo sapiens; 1.59% in test [7]; 12.2% in [8]; -2.38% in test [9].
Regarding `O=C(c1ccncn1)N1CCO[C@H]2[C@@H](OCc3cccnc3)CC[C@@H]21`, the Percent Effect in [1] was -1.55%; in test [2], 8%; in test [3], -0.169%; in test [4], 5.8%; with Trypanosoma cruzi, -3.48%; in [5], -23.8%. Moreover, the Percent Effect in [6] was 8.72%; in the test filed under Homo sapiens it was 2.92%; in [7], -6.25%; in [8], 7.5%; in test [9], -6.65%.
